Measured values: PubChem BioAssay AID720518 (National Center for Advancing Translational Sciences (NCATS), 2013)
Results filed as inconclusive are left out. Values without a mark were called inactive. Activity calls are given as the source filed them. Calls come from the whole dose curve.

test: qHTS for Inhibitors of Cell Surface uPA Generation: Wild-type Protective Antigen (WT-PrAg) Counterscreen for Cherry-picked Compounds; conditions: cells, WT protective antigen toxicity counterscreen; series mostly up to 115 µM; activity (protection): at the top concentration; for activity (protection): 0% is about no effect
Potency is the fitted concentration of half-maximal effect.

First: O=C(C1=C[C@H](c2ccccc2)C[C@H](OCCCCO)O1)N1CCN(Cc2ccc3c(c2)OCO3)CC1
Second: Cc1ccc(S(=O)(=O)NCC(=O)OC(C)C(=O)NCc2ccc3c(c2)OCO3)cc1 (stereo not given)
The “activity (protection)” value of the first is lower: -2.28% for the first, -0.702% for the second.

Going from Cc1ccc(N2C(=O)c3ccccc3C2(O)c2ccccc2)cc1 (stereo not given) to COC(=O)COc1cc2ccccc2cc1C(=O)Nc1ccccc1, the “activity (protection)” value rises from -0.943% to -0.212%.

Going from CC1CCC(NC(=O)c2nn(C)c3c2CS(=O)(=O)c2ccccc2-3)CC1 (stereo not given) to CCOc1ccccc1C(=O)NC1CCN(CC(=O)Nc2cc(OC)ccc2OC)CC1, the “activity (protection)” value rises from -1.64% to -0.466%.

Going from CCCCn1c(N)c(N(CCC(C)C)C(=O)c2sc3nc4n(c(=O)c3c2C)CCC4)c(=O)[nH]c1=O to CC(C)CN(C(=O)CN1CCC(C)CC1)c1c(N)n(CC(C)C)c(=O)[nH]c1=O, the “activity (protection)” value falls from 4.42% to 0.779%.

Compared with CN(CC(=O)NCc1ccco1)CC(=O)Nc1c(Cl)cccc1Cl, O=C(CCS(=O)(=O)c1ccc2c(c1)NC(=O)CS2)NCc1cccs1 is higher in “activity (protection)” value: 0.145% for the first, 1.32% for the second.

First: O=C(CN1CCCC1)Nc1cccc(Cl)c1Cl
Second: N#Cc1cccc(NC(=O)Cn2cnc(S(=O)(=O)N3CCOCC3)c2)c1
The “activity (protection)” value of the first is higher: 1.89% for the first, -0.557% for the second.

Going from Cn1nc(N2CCN(S(=O)(=O)c3ccccc3)CC2)c(=O)n(C)c1=O to COC(=O)/C(C#N)=C/c1c(N2CCN(c3ccccc3)CC2)nc2c(C)cccn2c1=O, the “activity (protection)” value falls from -0.197% to -0.794%.

Going from CCCCCN(C(=O)CCC(=O)OCCOc1cccc(Cl)c1)c1c(N)n(CCCC)c(=O)[nH]c1=O to CCOCCCn1c(SCC(=O)Nc2cc(OC)ccc2OC)nc2ccccc2c1=O, the “activity (protection)” value falls from -0.186% to -2.4%.

Compared with CCS(=O)c1scc(-c2ccc(Cl)cc2)c1C#N (stereo not given), O=C(O)c1ccc(-c2ccc(/C=C3\NC(=O)N(Cc4ccc(Cl)cc4)C3=O)o2)cc1 is higher in “activity (protection)” value: -2.44% for the first, 0.0956% for the second.

First: O=C(NC[C@H]1CCCO1)c1cccc2c1C(=O)c1ccc(-c3ccc(F)cc3OCc3ccccc3)cc1S2(=O)=O
Second: Cc1cccc(CCNC(=O)Cc2ccc(NC3=NC4CS(=O)(=O)CC4S3)cc2)c1 (stereo not given)
The “activity (protection)” value of the first is lower: -1.01% for the first, 0.911% for the second.

First: C[C@@H](C(=O)Nc1ccc2ccccc2c1)[C@@H]1C[C@@]1(C)[C@@H](NC(=O)c1cccnc1)c1ccccc1
Second: O=C(NC(=O)c1ccccc1)Nc1cccc(S(=O)(=O)N2CCCCC2)c1
The “activity (protection)” value of the first is lower: -2.34% for the first, -0.591% for the second.

Going from CN(C)C(=O)NC(NC(=S)Nc1ccccc1)C(Cl)(Cl)Cl (stereo not given) to CC(/C=C1\SC(=S)N(CCCC(=O)Nc2ccc(C(=O)O)cc2)C1=O)=C\c1ccccc1, the “activity (protection)” value falls from -1.51% to -1.6%.

Compared with COc1ccc(NC(=O)/C(N=Nc2cc(S(=O)(=O)Nc3ccc(OC)cc3)ccc2OC)=C(\C)O)cc1, COc1cccc(CNC(=O)C2CCCN(S(=O)(=O)c3ccc4c(c3)C(C)(C)C(=O)N4C)C2)c1 (stereo not given) is higher in “activity (protection)” value: -1.2% for the first, 0.799% for the second.

Going from CC(C)(C)C(=O)NCCc1nc2ccccc2n1CC(=O)c1ccc(Cl)cc1 to COCCN(CCOC)c1nc(-c2ccc(C)cc2)nc2ccccc12, the “activity (protection)” value falls from -0.94% to -1.39%.

Going from Nc1nc2ccc(Br)cc2o1 to O=C(Nn1cnnc1)c1ccc(Cl)c(Cl)c1, the “activity (protection)” value rises from -1.4% to -0.404%.

First: Cn1cccc1Cc1nnc(SCC(=O)Nc2ccc3c(c2)OCCO3)n1-c1ccc(F)cc1
Second: O=C(CCN1CCN(c2ccccc2F)CC1)Nc1ccc(F)cc1
The “activity (protection)” value of the first is higher: -1.41% for the first, -2.31% for the second.

Compared with CCOc1cc(S(=O)(=O)NC2CC(C)(C)NC(C)(C)C2)ccc1Cl, O=[N+]([O-])c1ccc(C[n+]2cccc(O)c2)cc1 is lower in “activity (protection)” value: 0.451% for the first, -1.12% for the second.

Compared with COC(=O)CSc1nc(N2CCOCC2)c2c(c1C#N)CCCC2, CC1(CC(=O)N/N=C/c2cc(Br)c(O)cc2O)OCCO1 is lower in “activity (protection)” value: -0.658% for the first, -2.29% for the second.

Going from O=C1C[C@@H]2CCN3C(=O)CCC[C@@H]([C@H]23)[C@H]1Cc1ccccc1 to Cc1cccc(NC(=O)c2cc3c(=O)n4ccccc4nc3s2)c1, the “activity (protection)” value rises from -0.693% to 0.263%.

With O=C1C=CC(O)(c2cc(=O)c3c(O)cc(O)cc3o2)C=C1 the Potency was 16.5 µM (active).
For S=C(Nc1ccccc1Cl)N1CCCC(c2ccccc2)=N1, the Potency was 16.5 µM (active).
